miR-122 sensor – miR-122 inhibition in Huh7 cells; AID 602342; activation (reporter increase), % at 12.5 µM; Huh7 miR-122 Renilla luciferase sensor, 48 h; neutral wells = 0, positive control = 100; hit rate 0.3% among 340,000;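 active means mean replicate activation score at least 90 and every replicate individually at or above 90; inconclusive means only one of the two criteria met; inactive means neither criterion met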;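 further: higher luciferase means less miR-122 activity so hits act as miR-122 inhibitors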
NSD2 HMT inh – inhibitors of human histone methyltransferase NSD2; NSD2 peptide methylation, AlphaScreen, 120 min; inhibition, % at 12.5 µM; AID 743445; hit rate 0.54% among 310,000; in the data active means inhibition above about 50%
Target sequence (O96028 whole entry, looked up): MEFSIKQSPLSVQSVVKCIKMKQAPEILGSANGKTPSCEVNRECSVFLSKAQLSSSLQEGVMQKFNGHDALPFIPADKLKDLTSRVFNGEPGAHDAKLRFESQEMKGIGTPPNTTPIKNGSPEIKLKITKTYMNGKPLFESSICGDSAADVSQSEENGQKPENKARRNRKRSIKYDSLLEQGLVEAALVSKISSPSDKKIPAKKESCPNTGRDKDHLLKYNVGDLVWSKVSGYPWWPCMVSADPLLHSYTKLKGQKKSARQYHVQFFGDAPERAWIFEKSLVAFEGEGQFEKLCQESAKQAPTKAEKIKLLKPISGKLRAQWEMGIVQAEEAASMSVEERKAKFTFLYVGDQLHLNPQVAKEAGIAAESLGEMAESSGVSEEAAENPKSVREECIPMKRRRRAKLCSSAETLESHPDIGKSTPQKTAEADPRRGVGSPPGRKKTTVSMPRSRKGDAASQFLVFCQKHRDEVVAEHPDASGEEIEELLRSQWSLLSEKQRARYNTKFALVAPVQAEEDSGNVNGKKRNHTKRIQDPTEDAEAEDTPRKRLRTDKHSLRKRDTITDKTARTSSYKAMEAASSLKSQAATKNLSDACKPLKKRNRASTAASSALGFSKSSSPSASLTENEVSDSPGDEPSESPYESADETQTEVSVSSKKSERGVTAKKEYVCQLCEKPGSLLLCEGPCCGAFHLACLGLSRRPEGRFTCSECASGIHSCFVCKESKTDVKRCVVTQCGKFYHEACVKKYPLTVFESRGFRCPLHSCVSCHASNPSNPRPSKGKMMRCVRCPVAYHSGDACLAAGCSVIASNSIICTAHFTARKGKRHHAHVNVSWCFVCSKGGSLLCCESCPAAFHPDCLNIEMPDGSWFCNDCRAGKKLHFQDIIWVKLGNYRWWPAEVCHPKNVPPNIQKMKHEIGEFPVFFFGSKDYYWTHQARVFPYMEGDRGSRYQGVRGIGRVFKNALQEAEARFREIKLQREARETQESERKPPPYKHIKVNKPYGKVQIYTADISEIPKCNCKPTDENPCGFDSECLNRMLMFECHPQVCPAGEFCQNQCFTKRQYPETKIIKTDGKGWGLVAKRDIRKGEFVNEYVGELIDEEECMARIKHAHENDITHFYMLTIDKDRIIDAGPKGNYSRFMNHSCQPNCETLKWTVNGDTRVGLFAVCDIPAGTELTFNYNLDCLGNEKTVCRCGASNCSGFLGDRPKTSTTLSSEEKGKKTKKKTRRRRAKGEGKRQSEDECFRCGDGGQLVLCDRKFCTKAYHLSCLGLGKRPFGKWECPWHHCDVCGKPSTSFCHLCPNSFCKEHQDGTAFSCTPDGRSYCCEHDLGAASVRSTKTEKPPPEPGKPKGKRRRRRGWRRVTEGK
Casp6 inh – blocks human caspase-6 cleavage activity; P55212; purified caspase-6, Z-VEID-R110 cleavage fluorescence; inhibition, % at 12.5 µM; hit rate 0.53% among 350,000; AID 686996;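 active means mean inhibition across replicates at least about 35%, with every replicate also reaching that limit, limit read from the data; inconclusive means only one of the two criteria met; inactive means neither criterion met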
MLL AF4-AF9 inh – inhibitors of human MLL-AF4/AF9 interaction; P42568; AlphaScreen, biotin-AF4 peptide binding to FLAG-AF9; inhibition, % at 10 µM; hit rate 0.47% among 350,000; AID 651704;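 active means every replicate reaching a set inhibition limit, whatever the replicate mean, cut at about 25% in these data; inconclusive means mean inhibition reaches that limit but some replicates miss it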
RAD52 anneal inh – RAD52 (human) annealing inhibition; recombinant RAD52 DNA annealing, FRET fluorescence; inhibition, % at 18.7 µM; hit rate 0.46% among 360,000; AID 651710;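 active means every replicate showing at least 50% inhibition; inconclusive means mean inhibition at least 50% but not in every replicate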
Of the large screens only hits and unclear results are named; the others gave an inactive call; ! = not active in a repeat; [ ] = dose if it differs, or a comment. An excerpt weighted towards active compounds, which were near 1.5% of everything screened.

Cc1ccc(S(=O)(=O)NCC(=O)N2CCC(C)CC2)cc1	MLL AF4-AF9 inh 48 (no result: NSD2 HMT inh)
COc1cccc(CN2C[C@@H]3N[C@H](C2)C3c2ccc(-c3cccc(C#N)c3)cc2)c1 (some centres not stated)	RAD52 anneal inh 55.1 (no result: miR-122 sensor, NSD2 HMT inh)
CC(C)NC(=O)N(C)C[C@H]1Oc2ccc(NC(=O)Cc3ccccc3)cc2C(=O)N([C@@H](C)CO)C[C@H]1C	none (no result: NSD2 HMT inh)
CN(C)CC(=O)N1CCCCN2[C@H](C1)[C@@H](c1ccc(/C=C/c3ccccc3)cc1)[C@@H]2CO	RAD52 anneal inh 58.1 (no result: NSD2 HMT inh)
O=C(O)CCCCCn1c(O)c(C=C2N=c3ccccc3=N2)sc1=S	none (no result: miR-122 sensor)
O=C(O)C1=C(C(=O)O)C2C=CC1C2	Casp6 inh 53
COc1ccc(-c2ccc(C3[C@@H]4CN(Cc5cccc(OC)c5)C[C@H]3N4)cc2)cc1 (some centres not stated)	RAD52 anneal inh 66.9 (no result: miR-122 sensor, NSD2 HMT inh)
COc1ccc(NC(=O)Nc2cccc3c2O[C@H](CN(C)C(=O)Nc2ccccc2)[C@@H](C)CN([C@@H](C)CO)C3=O)cc1	none (no result: NSD2 HMT inh, Casp6 inh)
CCOC(=O)C1Nc2ccccc2C2C(O)C(O)CC12 (configuration not stated)	MLL AF4-AF9 inh 26 (no result: NSD2 HMT inh)
Cc1ccc(-c2ccc(C(=O)O)o2)cc1Cl	MLL AF4-AF9 inh 27
Oc1ccc(Cl)cc1/C=C/c1ccc2cccc(O)c2n1	miR-122 sensor 140
C[C@H]1CN([C@@H](C)CO)C(=O)c2cccc(NC(=O)Nc3ccccc3)c2O[C@@H]1CN(C)Cc1ccc(C(=O)Nc2ccccc2N)cc1	miR-122 sensor 153[16.7 µM] (no result: NSD2 HMT inh, Casp6 inh)
CC1=CC(=O)C=CC1=Nc1ccc(N(C)C)cc1	MLL AF4-AF9 inh 91.3 (no result: miR-122 sensor)
CC1=NN(c2ccccc2)C(=O)C1C(=S)SC1CC(=O)NC1=O (configuration not stated)	none (no result: Casp6 inh)
Cc1ccc(NC(=O)c2sc(N)nc2-c2ccc([N+](=O)[O-])cc2)cc1C	none
C[C@H](CO)N1C[C@H](C)[C@H](CN(C)CC2CCCCC2)Oc2ccc(NC(=O)Nc3ccc(C(F)(F)F)cc3)cc2CC1=O	none (no result: NSD2 HMT inh)
CC(C)C#Cc1ccc2c(c1)O[C@@H](CN(C)C(=O)Cc1ccccn1)[C@H](C)CN([C@@H](C)CO)S2(=O)=O	none (no result: NSD2 HMT inh)
N#Cc1c(SCC(=O)Nc2cccc(C(F)(F)F)c2)sc2c(O)cc(=O)[nH]c12	none (no result: miR-122 sensor, NSD2 HMT inh)
Cc1ccccc1OCCNc1cc(N2CC(C)NC(C)C2)ccc1[N+](=O)[O-] (configuration not stated)	MLL AF4-AF9 inh 38 (no result: NSD2 HMT inh)
O=C(/C=C/c1ccccc1)CCN1CCOCC1	none
O=c1nc2s/c(=C\c3ccc(-c4ccccc4[N+](=O)[O-])o3)c(=O)n2nc1-c1ccccc1	Casp6 inh 39
O=C(CSc1n[nH]c(-c2ccco2)n1)Nc1ccccc1Cl	none
C[C@@H]1CN([C@H](C)CO)C(=O)c2cccc(NC(=O)c3nc4ccccc4s3)c2O[C@@H]1CN(C)S(=O)(=O)c1ccc(F)cc1	none (no result: NSD2 HMT inh)
NC(=O)COC(=O)c1cccc(S(=O)(=O)N2CCN(c3ccc(F)cc3)CC2)c1	none (no result: Casp6 inh)
COc1ccc(S(=O)(=O)N(C)C[C@H]2Oc3ccc(NC(=O)Nc4ccc(F)cc4)cc3C(=O)N([C@H](C)CO)C[C@H]2C)cc1	miR-122 sensor 101[16.7 µM] (no result: NSD2 HMT inh)
COc1cc(CN2C[C@@H]3N[C@H](C2)C3c2ccc(-c3ccccc3C)cc2)cc(OC)c1 (some centres not stated)	MLL AF4-AF9 inh 26.8!, RAD52 anneal inh 63.8 (no result: miR-122 sensor, NSD2 HMT inh)
Cc1noc(C)c1NC(=O)Nc1cccc2c1O[C@H](CN(C)Cc1ccccc1)[C@@H](C)CN([C@H](C)CO)C2=O	miR-122 sensor 96.5[16.7 µM] (no result: NSD2 HMT inh)
C=C(CCC(=O)c1ccccc1)C(=O)c1ccccc1	Casp6 inh 61 (no result: miR-122 sensor)
COc1cccc(-c2ccc3n(c2=O)C[C@@H]2[C@@H](CO)[C@H](C(=O)N(C)C)N(C(=O)C4CCC4)[C@H]32)c1	none (no result: NSD2 HMT inh)
O=C1/C(=C\c2ccc(O)c(O)c2)SC(=S)N1Cc1ccccc1	MLL AF4-AF9 inh inconclusive
Cc1ccc(C)c(S(=O)(=O)Nc2cc3c4c(c2)CCC(=O)N4CCC3)c1	miR-122 sensor 217.9
Cc1cc(C)c(S(=O)(=O)N2CCN=C2c2ccccc2)cc1C	miR-122 sensor 100 (no result: NSD2 HMT inh, Casp6 inh, MLL AF4-AF9 inh, RAD52 anneal inh)
O=C(N[C@@H]1CC[C@@H](CCn2cc(-c3ccc(F)cc3)nn2)O[C@@H]1CO)c1cnccn1	none (no result: miR-122 sensor, NSD2 HMT inh)
N#Cc1ccc(NC(=S)N2CCC3CC2c2cc(-c4ccc5c(c4)OCO5)ccc23)cc1 (configuration not stated)	miR-122 sensor 110 (no result: NSD2 HMT inh)
Cc1cccc(OCC(=O)NNC(=O)c2ccc3nc[nH]c3c2)c1	Casp6 inh 41
Cc1ccc(S(=O)(=O)N[C@@H]2CC[C@@H](CC(=O)O)O[C@H]2CO)cc1	none (no result: NSD2 HMT inh)
COc1ccc(C)cc1NS(=O)(=O)c1ccc2c(c1)CCN2C(C)=O	miR-122 sensor 92
COc1ccc(C)cc1S(=O)(=O)Nc1cc2c3c(c1)CCN3C(=O)CC2	none
Cc1noc(C)c1CSc1nc2[nH]ncc2c(=O)n1-c1ccccc1	none (no result: Casp6 inh, MLL AF4-AF9 inh, RAD52 anneal inh)
Cn1c(SCC#N)nc2ccccc2c1=O	none (no result: miR-122 sensor)
Cc1cc(C)c2nc3sc(=Cc4ccc(-c5ccccc5C(=O)O)o4)c(=O)n3c2c1	none (no result: NSD2 HMT inh, Casp6 inh)
CN=c1scc(-c2ccc([N+](=O)[O-])cc2)n1/N=C/c1ccco1	none
O=C(C[C@@H]1CC[C@H](NC(=O)Nc2cc(F)ccc2F)[C@H](CO)O1)NCCCN1CCOCC1	none (no result: miR-122 sensor, NSD2 HMT inh)
COCCN(C(=O)COC(=O)Cc1coc2cc(C)ccc12)c1c(N)n(Cc2ccccc2)c(=O)[nH]c1=O	Casp6 inh 52
O=C(O)C(Cc1ccccc1)N1C(=O)/C(=C/C=C/c2ccco2)SC1=S (configuration not stated)	NSD2 HMT inh active, Casp6 inh 91
OC(CNC1CCCCC1)COCCOc1ccc(Br)cc1 (configuration not stated)	Casp6 inh 46.7
C[C@@H]1CN([C@@H](C)CO)C(=O)c2cc(NC(=O)Cc3cn(C)c4ccccc34)ccc2O[C@@H]1CN(C)S(=O)(=O)c1cccs1	none (no result: NSD2 HMT inh, Casp6 inh)
CN(C)CC(=O)Nc1ccc2c(c1)[C@H]1C[C@H](CC(=O)NCc3ccccn3)O[C@H](CO)[C@H]1O2	none (no result: NSD2 HMT inh)
Cc1noc(C)c1NC(=O)Nc1ccc2c(c1)C(=O)N(C)[C@H]1CC[C@@H](CC(=O)NCc3ccc(Cl)cc3)O[C@H]1CO2	none (no result: miR-122 sensor, NSD2 HMT inh)
CCCC(=O)Nc1nc(-c2ccc(Cl)s2)cs1	none (no result: miR-122 sensor)
O=C(CCCCCN1C(=O)C2C3C=CC(C3)C2C1=O)Nc1ccc(Cl)cc1 (configuration not stated)	none (no result: miR-122 sensor, Casp6 inh, MLL AF4-AF9 inh, RAD52 anneal inh)
O=C(N[C@H]1CC[C@@H](CCNS(=O)(=O)c2cccc(Cl)c2)O[C@H]1CO)c1ccccc1	none (no result: miR-122 sensor, NSD2 HMT inh)
COc1ccccc1/C=N/Nc1nc(C)cc(=O)[nH]1	none
CCCn1c2ccccc2c2nnc(SCCN3CCOCC3)nc21	Casp6 inh 43
C[C@H](CO)N1C[C@H](C)[C@@H](CN(C)C(=O)Nc2cccc3ccccc23)Oc2c(NC(=O)C3CCOCC3)cccc2C1=O	Casp6 inh 52 (no result: NSD2 HMT inh)
CO[C@H]1CN(C)C(=O)c2cc(NC(C)=O)ccc2OC[C@@H](C)N(C(=O)Cc2ccccn2)C[C@@H]1C	MLL AF4-AF9 inh 28.6 (no result: miR-122 sensor, NSD2 HMT inh)
